We go through ten compounds from PubChem BioAssay (NCI).

Test [1] is described as follows: NCI Yeast Anticancer Drug Screen. Data for the rad50 strain (AID 155).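 Also: 0% = growth of vehicle-only cultures of the same strain.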 Conditions: S. cerevisiae rad50 strain growth inhibition, stronger effect = higher value. The essentials:
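Relative growth inhibition (compound vs vehicle) was measured in yeast with a defined repair-gene alteration.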

Test [2] in a line: NCI Yeast Anticancer Drug Screen. Data for the mec2-1 strain (AID 157). As to conditions: S. cerevisiae mec2-1 strain, stronger effect = higher value. The essentials:
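Strain: mec2-1 (DNA repair/cell cycle alteration). Compound exposure, then growth measured; inhibition expressed relative to vehicle.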

Test [3] can be described thus: NCI Yeast Anticancer Drug Screen. Data for the sgs1 mgt1 strain (AID 161).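 Also: 0% = growth of cultures given vehicle only.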 As to conditions: S. cerevisiae sgs1 mgt1 strain, stronger effect = higher value. The essentials: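 Test agents were incubated with a DNA-repair-mutant yeast strain. Growth was then read and compared against vehicle-treated controls.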
A short description of test [4]: NCI Yeast Anticancer Drug Screen. Data for the cln2 rad14 strain (AID 165).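 Also: 0% = growth equal to vehicle treated cultures.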 Conditions: S. cerevisiae cln2 rad14 strain, stronger effect = higher value. The essentials:
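Compounds are applied to the cln2 rad14 yeast strain, and growth is then compared with that of vehicle-treated cultures to give inhibition.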

Test [5] can be described thus: NCI Yeast Anticancer Drug Screen. Data for the bub3 strain (AID 167). As to conditions: S. cerevisiae bub3 mutant strain, stronger effect = higher value. The essentials:
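Screening used yeast with an engineered genetic alteration affecting cell cycle control. Compound-exposed cultures were compared with vehicle cultures, and reduced growth was taken as inhibition.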

Test [6] in a line: NCI Yeast Anticancer Drug Screen. Data for the mlh1 rad18 strain (AID 175). Conditions: S. cerevisiae mlh1 rad18 strain growth inhibition, stronger effect = higher value. In a few lines: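 Read-out is yeast growth inhibition, calculated against vehicle-only controls. The compound was applied to a strain engineered with DNA damage repair alterations.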
[7] abbreviates: at 5.0 µM (retest, dose inferred, filed as 0.5).
Where [8] appears, read: at 50.0 µM (retest, dose inferred, filed as 5.0).

Molecules are shown by their SMILES. Compounds without any hit were thinned out: in the full panel of roughly 79,000, 15% have a hit. Values without a mark were called inactive. Calls of active or inactive are those of the source. Rule as the data show it: active = growth inhibition above about 70%; inactive = the rest. Where a SMILES comes first, the peptide text is derived from it. The star is where a group is joined. Cbz = O=C(OCc1ccccc1)*; Boc = CC(C)(C)OC(=O)*; OSu = O=C1CCC(=O)N1O*; Bn = c1ccc(C*)cc1

For the compound `Nc1cc(Br)c2cccnc2c1O`, the growth inhibition in test [1] (setting [7]) was 81% (active); in test [1] (setting [8]), 98% (active); in test [1] (at 50.0 µM), 97.2% (active); in test [2] (setting [7]) it was 44%; in test [2] (setting [8]) it was 98% (active); in test [2] (at 50.0 µM) it was 94.7% (active). The growth inhibition in test [3] (setting [7]) is 67%; in test [3] (setting [8]), 98% (active); in test [3] (at 50.0 µM), 98% (active); in test [4] (setting [7]), 28%; in test [4] (setting [8]), 98% (active); in test [4] (at 50.0 µM), 94.2% (active). The growth inhibition is 35% in test [5] (setting [7]); 98% (active) in test [5] (setting [8]); 93.7% (active) in test [5] (at 50.0 µM); 86% (active) in test [6] (setting [7]); 98% (active) in test [6] (setting [8]); 95.7% (active) in test [6] (at 50.0 µM).

As to `Clc1ccc2nc(Cl)c(Cl)nc2c1`, the growth inhibition in test [1] (setting [7]) is -143%; in test [1] (setting [8]), 42%; in test [1] (at 50.0 µM), 81.3% (active); in test [2] (setting [7]), -43%; in test [2] (setting [8]), 27%; in test [2] (at 50.0 µM), 45.3%. Besides, the growth inhibition in test [3] (setting [7]) was -56%; in test [3] (setting [8]), 76% (active); in test [3] (at 50.0 µM) it was 88.9% (active); in test [4] (setting [7]) it was -54%; in test [4] (setting [8]), 51%; in test [4] (at 50.0 µM) it was 59.5%. For the same compound, the growth inhibition is -71% in test [5] (setting [7]); 44% in test [5] (setting [8]); 65.2% in test [5] (at 50.0 µM); -137% in test [6] (setting [7]); 62% in test [6] (setting [8]); 69.6% in test [6] (at 50.0 µM).

Regarding `Cc1ccc(O)c(N=Nc2ccc(Cl)cc2)c1`, the growth inhibition in test [1] (setting [7]) is 0%; in test [1] (setting [8]), 2%; in test [1] (at 50.0 µM) it was -3.95%; in test [2] (setting [7]), 4%; in test [2] (setting [8]) it was -2%; in test [2] (at 50.0 µM) it was -1.95%. The growth inhibition in test [3] (setting [7]) is -3%; in test [3] (setting [8]), 17%; in test [3] (at 50.0 µM) it was -20.8%; in test [4] (setting [7]) it was 1%; in test [4] (setting [8]) it was -8%; in test [4] (at 50.0 µM), 7.2%. Also, the growth inhibition in test [5] (setting [7]) is 1%; in test [5] (setting [8]), -8%; in test [5] (at 50.0 µM) it was 4.4%; in test [6] (setting [7]) it was -3%; in test [6] (setting [8]), -1%; in test [6] (at 50.0 µM) it was -23.2%.

With `CC(O)c1cc(-c2ccc(Cl)cc2)nc2ccccc12` (stereo not given), the growth inhibition was 12% in test [1] (setting [7]); 97% (active) in test [1] (setting [8]); 97.8% (active) in test [1] (at 50.0 µM); 4% in test [2] (setting [7]); 98% (active) in test [2] (setting [8]); 97.2% (active) in test [2] (at 50.0 µM). The growth inhibition is 6% in test [3] (setting [7]); 98% (active) in test [3] (setting [8]); 98% (active) in test [3] (at 50.0 µM); 14% in test [4] (setting [7]); 98% (active) in test [4] (setting [8]); 97.2% (active) in test [4] (at 50.0 µM). Besides, the growth inhibition is 1% in test [5] (setting [7]); 98% (active) in test [5] (setting [8]); 97.8% (active) in test [5] (at 50.0 µM); -1% in test [6] (setting [7]); 97% (active) in test [6] (setting [8]); 96.5% (active) in test [6] (at 50.0 µM).

Take `CSC1=Nc2ccccc2SC(c2ccccc2)C1c1ccccc1` (stereo not given): the growth inhibition is 4% in test [1] (setting [7]); 14% in test [1] (setting [8]); 20.1% in test [1] (at 50.0 µM); 0% in test [2] (setting [7]); 15% in test [2] (setting [8]); 29.3% in test [2] (at 50.0 µM). The growth inhibition in test [3] (setting [7]) was 6%; in test [3] (setting [8]) it was 17%; in test [3] (at 50.0 µM) it was 67%; in test [4] (setting [7]), -3%; in test [4] (setting [8]), -9%; in test [4] (at 50.0 µM) it was 84.7% (active). Also, the growth inhibition in test [5] (setting [7]) was 5%; in test [5] (setting [8]), 7%; in test [5] (at 50.0 µM) it was 53.3%; in test [6] (setting [7]), 3%; in test [6] (setting [8]), 8%; in test [6] (at 50.0 µM), 63.9%.

Take `CC(C)(C)OC(=O)NC(Cc1ccc(OCc2ccccc2)cc1)C(=O)NC(CCCCNC(=O)OCc1ccccc1)C(=O)ON1C(=O)CCC1=O` (stereo not given) (Boc-Tyr(Bn)-Lys(Cbz)-OSu; configuration not given here): the growth inhibition in test [1] (setting [7]) is 47%; in test [1] (setting [8]), 73% (active); in test [1] (at 50.0 µM), 64.2%; in test [2] (setting [7]) it was 31%; in test [2] (setting [8]), 66%; in test [2] (at 50.0 µM), 48.5%. The growth inhibition in test [3] (setting [7]) is 40%; in test [3] (setting [8]) it was 64%; in test [3] (at 50.0 µM) it was 38.9%; in test [4] (setting [7]), 31%; in test [4] (setting [8]), 50%; in test [4] (at 50.0 µM) it was 55.5%. Further, the growth inhibition in test [5] (setting [7]) is 37%; in test [5] (setting [8]), 70% (active); in test [5] (at 50.0 µM), 62.5%; in test [6] (setting [7]) it was 51%; in test [6] (setting [8]), 83% (active); in test [6] (at 50.0 µM), 57%.

On to `O=C1c2cccc(NCCNCCO)c2C(=O)c2cccc(NCCNCCO)c21`, for which the growth inhibition in test [1] (setting [7]) is 18%; in test [1] (setting [8]) it was 58%; in test [1] (at 50.0 µM), -10.3%; in test [2] (setting [7]) it was -8%; in test [2] (setting [8]), -8%; in test [2] (at 50.0 µM), 7%. Moreover, the growth inhibition in test [3] (setting [7]) is 17%; in test [3] (setting [8]), 13%; in test [3] (at 50.0 µM), 31%; in test [4] (setting [7]), 24%; in test [4] (setting [8]), 32%; in test [4] (at 50.0 µM), 15.4%. The growth inhibition is 15% in test [5] (setting [7]); 22% in test [5] (setting [8]); 45.1% in test [5] (at 50.0 µM); 8% in test [6] (setting [7]); 15% in test [6] (setting [8]); 8.2% in test [6] (at 50.0 µM).

In the case of `OC1c2cccn2-c2cc(Cl)ccc2SC1c1ccccc1` (stereo not given), the growth inhibition was 2% in test [1] (setting [7]); 97% (active) in test [1] (setting [8]); 97% (active) in test [1] (at 50.0 µM); 1% in test [2] (setting [7]); 98% (active) in test [2] (setting [8]); 82.3% (active) in test [2] (at 50.0 µM). The growth inhibition in test [3] (setting [7]) was 15%; in test [3] (setting [8]), 97% (active); in test [3] (at 50.0 µM), 96.2% (active); in test [4] (setting [7]) it was -7%; in test [4] (setting [8]) it was 97% (active); in test [4] (at 50.0 µM), 93.2% (active). Also, the growth inhibition in test [5] (setting [7]) is 24%; in test [5] (setting [8]) it was 97% (active); in test [5] (at 50.0 µM) it was 95.6% (active); in test [6] (setting [7]), 8%; in test [6] (setting [8]), 97% (active); in test [6] (at 50.0 µM), 94.8% (active).

As to `CN(C)c1nc(=NCc2ccco2)ss1`, the growth inhibition in test [1] (setting [7]) was 12%; in test [1] (setting [8]), 51%; in test [1] (at 50.0 µM) it was 1.8%; in test [2] (setting [7]), 17%; in test [2] (setting [8]), 53%; in test [2] (at 50.0 µM), 2.3%. Moreover, the growth inhibition in test [3] (setting [7]) is 25%; in test [3] (setting [8]) it was 80% (active); in test [3] (at 50.0 µM), 17.9%; in test [4] (setting [7]) it was 13%; in test [4] (setting [8]), 32%; in test [4] (at 50.0 µM), 5.2%. Moreover, the growth inhibition in test [5] (setting [7]) is 32%; in test [5] (setting [8]), 76% (active); in test [5] (at 50.0 µM), -53%; in test [6] (setting [7]), 29%; in test [6] (setting [8]), 74% (active); in test [6] (at 50.0 µM), 9.8%.

As to `CCCCN(CCCC)S(=O)(=O)c1ccccc1`, the growth inhibition was 3% in test [1] (setting [7]); 27% in test [1] (setting [8]); 44.7% in test [1] (at 50.0 µM); -4% in test [2] (setting [7]); 3% in test [2] (setting [8]); 32.4% in test [2] (at 50.0 µM). Further, the growth inhibition in test [3] (setting [7]) is 1%; in test [3] (setting [8]), 52%; in test [3] (at 50.0 µM), 7.85%; in test [4] (setting [7]), -1%; in test [4] (setting [8]), -9%; in test [4] (at 50.0 µM) it was -11.4%. Moreover, the growth inhibition was 3% in test [5] (setting [7]); 14% in test [5] (setting [8]); 65.5% in test [5] (at 50.0 µM); 2% in test [6] (setting [7]); 17% in test [6] (setting [8]); 79% (active) in test [6] (at 50.0 µM).
